Screens deposited in PubChem by National Center for Advancing Translational Sciences (NCATS).
GLP-1R inv ag: inverse agonists of human GLP-1 receptor; P43220; HEK293 GLP-1R CRE-luciferase, luminescence, 24 h; GLP-1R form is constitutively active; Potency, µM (series often up to 38.3 µM), for the others: at the highest dose activity change, negative = inhibition, most hits filed as inhibitors; hit rate 1.6% among 410,000; AID 624417; also: % is scaled to controls: 0 for no effect and ±100 for the full control effect; nearly all actives have a fitted effect of over 55% in size
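Inverse agonists were sought by their lowering of basal cAMP reporter luciferase output in HEK293 cells stably carrying constitutively active human GLP-1R, after 24 h compound treatment.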
PTHR1 ag: activates the human parathyroid hormone receptor PTHR1 | Q03431 | HEK293 GP2 PTHR1 cells, GloSensor cAMP luminescence, 1 h | Potency, µM (doses to about 115 µM), for the others: at the top dose activation, hits mostly activators | hit rate 0.075% among 410,000 | AID 743266; also: nearly all actives have a fitted effect of over 55% in size
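HEK-293-derived GP2 cells expressing PTHR1 and a GloSensor cAMP reporter, 3,000/well, plated overnight, given luciferin plus IBMX (each 0.5 mM as added) for 1 h at 37 °C, then compound for 1 h at 37 °C. Luminescence was read after 15 min at room temperature.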
12-LOX inh: inhibitors of human 12S-lipoxygenase ALOX12 | purified 12hLO, xylenol orange hydroperoxide absorbance | hit rate 1.1% among 580,000 | Potency, µM (highest dose often 108 µM), inactives show at the top dose activity change, negative = inhibition, actives largely listed as inhibitors | P18054 | AID 1671190; also: % is scaled to controls: 0 for no effect and ±100 for the full control effect
Target sequence (P18054 whole entry, looked up): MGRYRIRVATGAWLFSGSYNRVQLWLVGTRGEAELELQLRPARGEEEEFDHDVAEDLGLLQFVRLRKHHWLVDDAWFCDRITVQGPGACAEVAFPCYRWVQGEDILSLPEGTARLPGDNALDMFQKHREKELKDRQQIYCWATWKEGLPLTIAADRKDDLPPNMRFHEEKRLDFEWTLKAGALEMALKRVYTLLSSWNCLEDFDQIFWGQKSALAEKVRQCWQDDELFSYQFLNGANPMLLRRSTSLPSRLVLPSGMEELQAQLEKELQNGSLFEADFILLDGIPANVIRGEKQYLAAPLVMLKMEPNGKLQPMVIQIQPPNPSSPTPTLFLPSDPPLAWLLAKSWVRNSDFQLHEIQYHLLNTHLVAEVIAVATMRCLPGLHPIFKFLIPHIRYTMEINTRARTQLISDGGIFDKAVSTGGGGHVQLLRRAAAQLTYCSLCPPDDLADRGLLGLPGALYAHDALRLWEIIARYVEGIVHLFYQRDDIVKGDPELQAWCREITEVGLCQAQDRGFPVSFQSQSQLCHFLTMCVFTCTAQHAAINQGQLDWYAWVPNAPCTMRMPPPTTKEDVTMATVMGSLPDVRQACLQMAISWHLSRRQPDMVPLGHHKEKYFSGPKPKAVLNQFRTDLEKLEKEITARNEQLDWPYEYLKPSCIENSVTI
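Purified human 12hLO at 150 nM in 25 mM Hepes, 0.01% Triton X-100, pH 7.0, preincubated 15 min at room temperature with compound. Reaction started with 40 uM arachidonic acid, 30 min at room temperature. Hydroperoxide measured by Fe-xylenol orange, 573/405 nm absorbance ratio.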
GLP-1R agonist: GLP-1 receptor (human) agonism; P43220; HEK293 GLP-1R CRE-luciferase, luminescence, 4-6 h; cells express a hypersensitive GLP-1R form; Potency, µM (series often up to 45.6 µM), without a hit: at the highest dose activation, most hits filed as activators; hit rate 0.007% among 380,000; also: % of control where 0% means no effect
GLS inh: glutaminase GLS (human) inhibition | O94925 | GLS enzymatic activity, qHTS titration | Potency, µM (series often up to 45.5 µM), without a hit: top-dose activity change, negative = inhibition, most hits filed as inhibitors | hit rate 0.21% among 410,000 | AID 624170; also: % is scaled to controls: 0 for no effect and ±100 for the full control effect
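Assay buffer: 45 mM KH2PO4 pH 8.2, 0.02% Tween-20. hKGA acts on L-glutamine (1 mM solution added); product glutamate is reported by an oxidase/peroxidase Amplex Red coupling, with fluorescence taken at baseline and 30 min.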
GRP78 ERSR act: induces the endoplasmic reticulum stress response in human glioma cells | hit rate 0.02% among 420,000 | Potency, µM, inactives show top-dose activation, most hits filed as activators | AID 602332 | U87-MG GRP78 promoter luciferase reporter, 16 h; also: series mostly up to about 76 µM; % of control where 0% means no effect; nearly all actives have a fitted effect of over 35% in size
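ERSR induction read as luciferase luminescence (Bright-Glo, 10 min at room temperature) in stably transfected human U87-MG glioma cells exposed to compounds for 16 h, using GRP78 as sensor.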
* = called active by the depositor; i = inactive; ? = inconclusive; nt = not tested or not shown; ! = not active in a repeat; [ ] = another dose, or the depositor's remark. Hits are enriched below; roughly 2.3% of the tested compounds scored in any of these assays. Calls follow the shape of the dose curve; as a rule, active = well fitted curve in the direction sought with a large enough effect; inconclusive = small, poorly fitted or top-dose-only effect, or another doubt; inactive = no such curve, though single readings can be large; an effect the other way counts as inactive or inconclusive. Potency is read from the fitted curve at half-maximal effect.

SMILES	GLP-1R inv ag	PTHR1 ag	12-LOX inh	GLP-1R agonist	GLS inh	GRP78 ERSR act
C#CCNC(=O)c1nccnc1N	nt	nt	-44.7%	nt	nt	nt
O=C(Cc1cn2ccsc2n1)N1CCCn2nc(C(O)C3CC3)cc2C1 (stereo unspecified)	nt	nt	44.7µM*	nt	nt	nt
COCCn1c(SC(C)c2nc(C(C)(C)C)no2)nc2sc(C)c(C)c2c1=O (stereo unspecified)	nt	nt	-0.8%	nt	nt	nt
NC(=NCc1ccccc1)NN=Cc1ccnc2ccccc12	-27.4%	-19.7%	12.6µM*	11.2%	-3.7%	-3.1%
CCCn1c(N)c(N2CCCCC2)c(=O)n(CC(=O)Nc2ccccc2)c1=O	-7.8%	i	10.1%	3.0%	13.5%	3.1%
O=C(Nc1cccc(-c2nnc(-c3ccco3)o2)c1)C(c1ccccc1)c1ccccc1	8.91µM*	-9.3%[57.5 µM]	10.2%	-1.6%	-0.4%	-1.6%
c1csc(CNc2ncncc2-c2ccc3c(c2)OCO3)c1	nt	nt	28.2µM*	nt	nt	-1.4%
Cc1nc2nc(SCC(=O)NCCCN3CCCC3)nn2c(C)c1Cc1ccccc1Cl	6.31µM*	-18.0%	27.3%	-0.1%	1.7%	-1.4%
O=S1(=O)CCN2C(c3cccc(Br)c3)=CSC2=N1	nt	nt	22.4µM*	nt	nt	nt
CS(=O)(=O)NCCc1ccc(C(=O)O)cc1	nt	nt	59.3%	nt	nt	nt
COc1ccc(Cn2c(C(=O)O)c(CNCc3ccc(SC)cc3)c3ccc(OC)cc32)cc1	?	-12.0%	0.0%	nt	-8.9%	-3.0%
O=C(CN1CCCCCC1)NC(c1ccccc1)c1ccccc1	?	-22.5%	?	-5.0%	14.5%	-0.3%
Cc1cccc(N2CCN(Cc3ccc(Br)o3)CC2)c1C	?	i	0.562µM*	4.2%	-0.5%	0.6%
O=S(=O)(c1cccs1)N1CN(Cc2ccc(Cl)cc2)c2nc3ccccc3nc21	0.6%	-3.8%[57.5 µM]	?	-4.8%	-8.0%	3.7%
COc1ccc(CCNc2ncnc3c2c(-c2ccccc2)cn3-c2ccc(F)cc2)cc1OC	?	-1.6%	-20.3%	nt	7.9%	-2.4%
CCOc1cc(/C=N/NC(=O)C(=O)N/N=C/c2ccc(O)c(OCC)c2)ccc1O	15.0%	i	0.0%	-1.6%	-23.5%	-11.9%
Cc1cccc(NC(=O)c2ccc3c(c2)OCCO3)c1	11.2µM*	-22.9%	-12.6%	8.1%	-13.2%	-9.6%
COc1ccc(C(=O)NC(=S)Nc2ccc(CN3CCOCC3)cc2)cc1Br	12.6µM*	-37.7%	?	-8.3%	27.2%	-0.2%
Fc1ccc(NC(=S)NCCc2ccccc2)c(F)c1F	?	-7.5%[57.5 µM]	-24.5%	1.7%	-7.0%	2.4%
CCCCCn1nc(C(=O)N(C)Cc2ccccc2Cl)c2ccccc2c1=O	nt	nt	-6.8%	nt	nt	nt
COC(=O)c1ccccc1NC(=S)NC(=O)c1cccc2ccccc12	1.5%	-1.4%	31.6µM*	-0.2%	45.5%	-8.9%
CN1C(=O)/C(=C\c2ccco2)N=C1c1ccc(Cl)cc1Cl	-23.8%	-9.8%	-19.3%	33.9%	11.0%	0.7%
COc1cc(Cl)ccc1C(=O)NC1CCN(c2cc(C(F)(F)F)nc(C)n2)CC1	nt	nt	26.0%	nt	nt	nt
c1ccc(-c2csc(Nc3cccnc3)n2)nc1	3.4%	-32.4%[57.5 µM]	27.6%	0.7%	4.1%	4.8%
CCOC(=O)c1c(CN2CCN(C)CC2)n(-c2ccccc2)c2cc(Br)c(O)cc12	?	i	?	3.7%	2.1%	0.1%
SMILES	GLP-1R inv ag	PTHR1 ag	12-LOX inh	GLP-1R agonist	GLS inh	GRP78 ERSR act
COc1cc(NC(=S)NC(=O)c2cc(C)cc(C)c2)ccc1NC(=O)c1cccs1	0.0%	i	?	-13.1%	12.2%	-5.6%
CCOC(=O)N1CCC(N(CCN(C)C)C(=S)Nc2cc(Cl)ccc2C)CC1	5.62µM*	-10.6%	-9.4%	11.5%	18.1%	3.7%
C=Cc1ccc(Cn2c(C(=O)O)c(CNCc3ccccc3)c3ccc(OC)cc32)cc1	?	i	3.98µM*	nt	-19.3%	nt
Cc1ccc(-n2ncc(C(=O)Nc3ccc(Cl)cc3)c2C2CCNCC2)cc1C	-27.0%	i	-9.4%	0.1%	3.9%	-5.1%
Cn1c(-c2ccccc2)cnc1NCc1cccc([N+](=O)[O-])c1	-6.5%	i	53.9%	-2.0%	-1.1%	7.7%
CN(C)C(=O)c1ccc(Br)s1	nt	nt	-12.6%	nt	nt	nt
CC(C)C(=O)NC(Nc1cccc2ccccc12)C(Cl)(Cl)Cl (stereo unspecified)	nt	nt	11.2µM*	nt	nt	nt
COc1ccc(Nc2nccc3c(=O)cc(N4CCOCC4)oc23)cn1	nt	nt	25.1µM*	nt	nt	nt
Clc1ccc(N=c2ssnc2Cl)nc1	6.0%	-27.1%	?	-6.2%	-4.9%	-2.3%
COc1ccc(Br)cc1/C=C/C(=O)Nc1ccc2ccccc2c1	-12.2%	-6.4%	-7.8%	-3.3%	-4.6%	3.6%
COC(=O)CC1(C(=O)OC)Oc2ccc(Br)cc2C(=O)N1c1ccc(Br)cc1Cl (stereo unspecified)	10µM*	-35.3%	10.2%	14.4%	-2.2%	-3.1%
N#Cc1ccc(/C=N/Nc2ccccc2Cl)cc1	nt	nt	10µM*	nt	nt	nt
C[C@H](NC(=O)c1nc[nH]c1C(=O)NC(c1ccccc1)c1ccccc1)C(=O)OC(C)(C)C	5.62µM*	-61.2%	-3.1%	2.3%	0.1%	10.0%
O=C(NCCn1cc(SCc2ccccc2)c2ccccc21)c1ccccc1F	10µM*	-39.3%	11.2%	18.7%	0.6%	1.5%
O=C(CCc1ccccc1)N1CC=C(c2c[nH]c3ccccc23)CC1	nt	nt	53.3%	nt	nt	nt
CN1CCN(c2oc(-c3ccco3)nc2C#N)CC1	nt	nt	-18.0%	nt	nt	nt
S=C(NCCc1ccc(Cl)cc1)Nc1ccc(Cl)cc1Cl	10µM*	-49.2%	31.6µM*	-3.9%	-5.8%	-4.1%
COc1cccc(-c2nnc3sc(NC(=O)C(C)C)nn23)c1	nt	nt	5.4%	nt	nt	nt
Cc1ccc(NC(=O)CN2C(=O)N/C(=C\c3cccn3-c3cccc(C(=O)O)c3)C2=O)cc1	-0.1%	-6.0%	nt	-3.5%	24.7%	1.4%
CC[C@@]1(C(=O)OC)N[C@H](CN(C)C(=O)c2ccc(F)cc2)[C@@H]2C(=O)N(C)C(=O)[C@@H]21	13.2%	i	8.91µM*	-1.9%	0.9%	-4.3%
O=C(Nc1cnn(Cc2ccc(F)cc2)c1)C(c1ccccc1)c1ccccc1	4.47µM*	-48.7%	0.0%	-0.1%	6.5%	-4.6%
